Data published in PubChem BioAssay (Tox21).
Values joined by “and” are separate entries in the source; they are usually repeats but may differ in a detail not shown here. Equal entries are not always repeated. Results filed as inconclusive are left out. Entries that show only a call come without a potency. Where a structure was tested more than once in an assay, its records may differ in their call. Active and inactive are the calls of the source. Calls come from the whole dose curve; as a rule, active = well fitted cell-killing curve with a large enough effect in the repeat runs; inconclusive = weak or mixed curves, or effect the other way; inactive = flat fitted curve, though single readings scatter.

Assay: Nuclear factor erythroid 2-related factor 2/antioxidant responsive element (Nrf2/ARE) small molecule agonists: qHTS cell viability counter screen in human keratinocytes (AID 1919968); note: nearly all actives have a fitted effect of over 55% in size
Details: KeratinoSens HaCaT ARE cells viability, CellTiter-Fluor, 24 h; series mostly up to 92.4 µM
Outline: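 Seed 1,500 KeratinoSens cells per well, then incubate 5 h at 37 C/5% CO2. Add compounds in DMSO and incubate 23 h. Add CellTiter-Fluor, wait 1 h and read fluorescence.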
Potency is the fitted concentration of half-maximal effect.

SMILES | Potency
CCC(C)OC(=O)c1ccc(O)cc1 (centres undefined) | inactive
O=c1n(CC2CO2)c(=O)n(CC2CO2)c(=O)n1CC1CO1 (centres undefined) | inactive
COc1ccc2c(c1)c(CC(=O)O)c(C)n2C(=O)c1ccc(Cl)cc1 | inactive
Oc1c(Cl)cc(Cl)c(Cl)c1Cc1c(O)c(Cl)cc(Cl)c1Cl | 21.6 µM (active) and 30.6 µM (active) and 26.6 µM (active)
NC(=O)c1ncn([C@@H]2O[C@H](CO)[C@@H](O)[C@H]2O)n1 | inactive
CC(=O)OCC(=O)[C@@]12N=C(C)O[C@@H]1C[C@H]1[C@@H]3CCC4=CC(=O)C=C[C@]4(C)[C@H]3[C@@H](O)C[C@@]12C | inactive
CCCCC(CC)COC(=O)C(C#N)=C(c1ccccc1)c1ccccc1 (centres undefined) | inactive
OC1CCCCC1 | inactive
Cc1cc(=O)[nH]c(=S)[nH]1 | inactive
O=c1c(O)c(-c2ccc(O)cc2)oc2cc(O)cc(O)c12 | inactive
COCCOCCOC | inactive
C=C(C)C(=O)OCCCCCC | inactive
C=C(C)C1CC=C(C)C(OC(C)=O)C1 (centres undefined) | inactive
Nc1ncn([C@@H]2O[C@H](CO)[C@@H](O)[C@H]2O)c(=O)n1 | inactive
C=C1C2CCC(C2)C1(C)C (centres undefined) | inactive
COCc1c(C(C)C)nc(C(C)C)c(/C=C/[C@@H](O)C[C@@H](O)CC(=O)O)c1-c1ccc(F)cc1 | inactive
CC(=O)Nc1ccc(C(=O)CCl)cc1 | inactive and 27.3 µM (active)
C=CC(C)(CCC=C(C)C)OC(C)=O (centres undefined) | inactive
C[C@]12C[C@H](O)[C@H]3[C@@H](CCC4=CC(=O)CC[C@@]43C)[C@@H]1CC[C@@H]2C(=O)CO | inactive
